# Results: the supplement of paper PMC12645437, “Orthogonal IMiD-Degron Pairs Induce Selective Protein Degradation in Cells” (ACS Chemical Biology, 2025)
# Whole data set: some 8,300 sequences, median “log2 fold change of degron read counts, EGFP-low vs EGFP+ sorted cells (limma voom), compound-induced degradation” near -1.1, cut for the highest 2% near 3.2. This is one part of a sample in which the highest values are shown more often than they occur.
# T1: CRBN, Q96SW2
# T1 chain: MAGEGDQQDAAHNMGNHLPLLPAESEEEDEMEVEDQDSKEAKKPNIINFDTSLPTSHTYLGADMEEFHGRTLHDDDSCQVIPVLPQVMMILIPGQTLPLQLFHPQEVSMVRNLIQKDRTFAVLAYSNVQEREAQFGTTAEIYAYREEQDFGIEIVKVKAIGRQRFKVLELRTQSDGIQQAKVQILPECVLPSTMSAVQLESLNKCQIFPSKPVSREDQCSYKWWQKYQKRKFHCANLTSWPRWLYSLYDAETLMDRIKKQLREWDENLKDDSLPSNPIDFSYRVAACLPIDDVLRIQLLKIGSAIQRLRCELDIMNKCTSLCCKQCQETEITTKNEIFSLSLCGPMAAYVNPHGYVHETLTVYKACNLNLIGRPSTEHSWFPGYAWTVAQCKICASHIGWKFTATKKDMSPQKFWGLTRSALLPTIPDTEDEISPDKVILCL
# B1: 46F_47T_49P_50V_52G_53A_54Q_55F_67L_, Q9UKT9 (peptide)
# chain: FTCPVCGAQFTQKGNLLRHIKL
# B2: 46F_47K_49P_50I_52G_53H_54L_55F_67L_, Q9UKT9 (peptide)
# chain: FKCPICGHLFTQKGNLLRHIKL
# B3: 46F_47T_49N_50V_52G_53A_54G_55F_67L_, Q9UKT9 (peptide)
# chain: FTCNVCGAGFTQKGNLLRHIKL
# B4: 46L_47Q_49E_50I_52G_53F_54D_55C_67L_, Q9UKT9 (peptide)
# chain: LQCEICGFDCTQKGNLLRHIKL
# B5: 46L_47T_49N_50Q_52G_53F_54Q_55C_67L_, Q9UKT9 (peptide)
# chain: LTCNQCGFQCTQKGNLLRHIKL
# B6: 46F_47R_49D_50I_52G_53A_54Y_55F_67L_, Q9UKT9 (peptide)
# chain: FRCDICGAYFTQKGNLLRHIKL
# B7: 46F_47R_49D_50I_52G_53A_54C_55F_67L_, Q9UKT9 (peptide)
# chain: FRCDICGACFTQKGNLLRHIKL
# B8: 46F_47Q_49D_50I_52G_53A_54C_55F_67L_, Q9UKT9 (peptide)
# chain: FQCDICGACFTQKGNLLRHIKL
# B9: 46F_47E_49D_50I_52G_53A_54C_55F_67L_, Q9UKT9 (peptide)
# chain: FECDICGACFTQKGNLLRHIKL
# B10: 46F_47M_49D_50I_52G_53A_54C_55F_67L_, Q9UKT9 (peptide)
# chain: FMCDICGACFTQKGNLLRHIKL
# B11: 46F_47F_49D_50I_52G_53A_54C_55F_67L_, Q9UKT9 (peptide)
# chain: FFCDICGACFTQKGNLLRHIKL
# B12: 46F_47C_49D_50I_52G_53A_54C_55F_67L_, Q9UKT9 (peptide)
# chain: FCCDICGACFTQKGNLLRHIKL
# B13: 46F_47T_49D_50I_52G_53A_54C_55F_67L_, Q9UKT9 (peptide)
# chain: FTCDICGACFTQKGNLLRHIKL
# B14: 46F_47Y_49D_50I_52G_53A_54C_55F_67L_, Q9UKT9 (peptide)
# chain: FYCDICGACFTQKGNLLRHIKL
# B15: 46F_47A_49D_50I_52G_53A_54C_55F_67L_, Q9UKT9 (peptide)
# chain: FACDICGACFTQKGNLLRHIKL
# B16: 46F_47S_49D_50I_52G_53A_54C_55F_67L_, Q9UKT9 (peptide)
# chain: FSCDICGACFTQKGNLLRHIKL
# B17: 46F_47W_49D_50I_52G_53A_54C_55F_67L_, Q9UKT9 (peptide)
# chain: FWCDICGACFTQKGNLLRHIKL
# B18: 46F_47H_49D_50I_52G_53A_54C_55F_67L_, Q9UKT9 (peptide)
# chain: FHCDICGACFTQKGNLLRHIKL
# Biological target: T1, CRBN, Q96SW2
# Experiment: log2 fold change of degron read counts, EGFP-low vs EGFP+ sorted cells (limma voom), compound-induced degradation; higher = more compound-induced degradation of the degron-EGFP fusion; degrons are variants of IKZF1/3 zinc finger 2; compound dose not given here
# Details: Jurkat, 18 h
# [1] = compound: compound 19 (5-tert-butyl-thalidomide)
# [2] = compound: compound 22 (5-morpholino-thalidomide)
# [3] = compound: compound 33 (diphenyl IMiD analogue)
# 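Note: pooled lentiviral library of zinc finger degron-EGFP fusions in mCherry-positive Jurkat cells, FACS-sorted after compound exposure, with degron abundance counted by next-generation sequencing.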
Sequence,log2 fold change of degron read counts [1],log2 fold change of degron read counts [2],log2 fold change of degron read counts [3],log2 fold change of degron read counts (compound: thalidomide)
B1,0.0342,2.63,2.78,2.72
B2,-2.52,-3,-3.86,-2.43
B3,-0.827,-0.181,0.811,0.259
B4,-2.82,-2.45,-2.23,-1.2
B5,-2.38,-2.53,-1.48,-1.47
B6,-1.87,-1.92,-0.0846,0.62
B7,-1.25,-1.11,1.03,0.116
B8,-0.256,2.12,1.17,3.3
B9,-0.944,-2.76,0.061,0.157
B10,-1.13,-0.637,1.57,-0.555
B11,3.31,3.14,1.33,-1.14
B12,1.6,1.36,1.87,0.543
B13,1.04,1.6,1.21,0.886
B14,3.33,3.42,1.9,-0.704
B15,2.85,0.596,-0.194,-1.27
B16,1.95,1.34,1.4,-0.055
B17,3.31,3.65,1.33,-0.4
B18,1.53,1.18,-0.205,-1.25
